Columns and labels:
Assay in all cases: DAPPL (digital affinity profiling via proximity ligation, sequencing); 10 mM Tris-HCl pH 7.5, 50 mM NaCl, 1 mM DTT, 4% glycerol, room temperature, 30 min; GST-TFs on glutathione beads, 16-mer random dsDNA library, 0.1% formaldehyde crosslink after washing; high values mean tight binding
Conditions in all cases: protein: recombinant; tags: N-terminal GST; dsDNA, one strand shown
[1] = target: T1, ERF (Homo sapiens, UniProt P50548 1-548)
T1 sequence: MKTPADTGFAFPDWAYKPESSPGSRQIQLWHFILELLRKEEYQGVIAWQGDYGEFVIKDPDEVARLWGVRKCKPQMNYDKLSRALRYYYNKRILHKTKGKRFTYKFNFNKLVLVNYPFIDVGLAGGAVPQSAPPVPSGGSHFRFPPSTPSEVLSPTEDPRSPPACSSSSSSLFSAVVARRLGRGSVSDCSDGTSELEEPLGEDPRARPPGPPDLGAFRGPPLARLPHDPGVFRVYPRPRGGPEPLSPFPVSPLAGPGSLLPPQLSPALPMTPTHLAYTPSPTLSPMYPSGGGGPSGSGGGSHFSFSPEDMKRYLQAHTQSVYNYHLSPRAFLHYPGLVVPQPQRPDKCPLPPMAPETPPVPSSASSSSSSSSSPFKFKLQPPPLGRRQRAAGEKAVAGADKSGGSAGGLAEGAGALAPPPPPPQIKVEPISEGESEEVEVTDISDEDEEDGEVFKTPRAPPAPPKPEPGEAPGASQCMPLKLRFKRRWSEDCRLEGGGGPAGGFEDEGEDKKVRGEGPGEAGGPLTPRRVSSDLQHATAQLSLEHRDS
Procedure, shortened: (§1)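 Binding signal is defined as a hexamer's read frequency for one factor over its frequency for the tag-only sample. To obtain reads, GST-fused human transcription factors were expressed in yeast, captured on glutathione beads, barcoded with DNA and pooled with that sample. Pools met 200 nmole of a 16-mer random double-stranded DNA library in Tris/NaCl/DTT/glycerol buffer for 30 min at room temperature before washing, 0.1% formaldehyde crosslinking, proximity ligation (BsaI/T4 ligase, 1 h, 37 °C), PCR and Illumina NextSeq500 sequencing.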

[2] = target: T2, ETV3L (Homo sapiens, UniProt Q6ZN32 1-361)
T2 sequence: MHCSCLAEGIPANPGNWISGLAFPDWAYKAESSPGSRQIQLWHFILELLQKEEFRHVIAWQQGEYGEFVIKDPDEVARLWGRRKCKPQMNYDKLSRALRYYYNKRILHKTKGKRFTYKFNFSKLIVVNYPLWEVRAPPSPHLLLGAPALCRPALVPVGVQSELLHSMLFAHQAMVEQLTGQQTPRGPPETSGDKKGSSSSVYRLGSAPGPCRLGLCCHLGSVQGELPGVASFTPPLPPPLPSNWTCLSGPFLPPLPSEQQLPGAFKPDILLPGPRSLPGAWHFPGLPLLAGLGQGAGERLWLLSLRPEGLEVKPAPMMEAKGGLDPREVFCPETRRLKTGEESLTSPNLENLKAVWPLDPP
Procedure, shortened: as §1

[3] = target: T3, ETS2 (Homo sapiens, UniProt P15036 1-469)
T3 sequence: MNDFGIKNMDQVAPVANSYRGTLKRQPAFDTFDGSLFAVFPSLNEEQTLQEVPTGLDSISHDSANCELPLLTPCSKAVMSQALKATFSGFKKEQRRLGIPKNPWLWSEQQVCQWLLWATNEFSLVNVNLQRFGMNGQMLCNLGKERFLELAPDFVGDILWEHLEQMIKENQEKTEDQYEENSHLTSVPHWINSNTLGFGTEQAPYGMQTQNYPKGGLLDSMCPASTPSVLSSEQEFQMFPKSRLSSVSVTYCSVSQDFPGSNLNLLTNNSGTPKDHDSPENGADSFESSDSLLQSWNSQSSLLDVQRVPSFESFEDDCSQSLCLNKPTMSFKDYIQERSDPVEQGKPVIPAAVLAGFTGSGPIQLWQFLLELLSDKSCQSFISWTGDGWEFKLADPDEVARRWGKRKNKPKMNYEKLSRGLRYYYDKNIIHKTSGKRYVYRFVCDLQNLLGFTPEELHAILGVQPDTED
Procedure, shortened: as §1

[4] = target: T4, SPDEF (Homo sapiens, UniProt O95238 1-335)
T4 sequence: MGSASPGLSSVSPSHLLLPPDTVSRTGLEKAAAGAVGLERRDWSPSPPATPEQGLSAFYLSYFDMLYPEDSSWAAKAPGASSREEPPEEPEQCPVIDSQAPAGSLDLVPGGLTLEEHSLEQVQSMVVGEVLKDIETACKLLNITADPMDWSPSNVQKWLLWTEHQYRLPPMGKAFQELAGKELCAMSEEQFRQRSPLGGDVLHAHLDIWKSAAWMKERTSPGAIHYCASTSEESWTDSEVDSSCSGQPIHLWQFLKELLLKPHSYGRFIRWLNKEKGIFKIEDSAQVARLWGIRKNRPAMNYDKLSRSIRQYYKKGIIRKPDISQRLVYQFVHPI
Procedure, shortened: as §1

[5] = target: T5, ETV7 (Homo sapiens, UniProt Q9Y603 1-341)
T5 sequence: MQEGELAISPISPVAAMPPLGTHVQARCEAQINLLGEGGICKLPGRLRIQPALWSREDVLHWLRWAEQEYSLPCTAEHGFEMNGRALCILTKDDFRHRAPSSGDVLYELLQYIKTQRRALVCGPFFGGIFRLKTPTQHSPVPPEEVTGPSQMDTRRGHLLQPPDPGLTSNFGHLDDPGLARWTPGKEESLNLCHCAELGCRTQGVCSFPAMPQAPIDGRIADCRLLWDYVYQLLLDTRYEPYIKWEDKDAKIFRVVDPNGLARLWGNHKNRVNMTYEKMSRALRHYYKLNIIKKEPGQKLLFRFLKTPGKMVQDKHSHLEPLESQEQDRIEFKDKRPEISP
Procedure, shortened: as §1

[6] = target: T6, ELF5 (Homo sapiens, UniProt Q9UKW6-2 1-255)
T6 sequence: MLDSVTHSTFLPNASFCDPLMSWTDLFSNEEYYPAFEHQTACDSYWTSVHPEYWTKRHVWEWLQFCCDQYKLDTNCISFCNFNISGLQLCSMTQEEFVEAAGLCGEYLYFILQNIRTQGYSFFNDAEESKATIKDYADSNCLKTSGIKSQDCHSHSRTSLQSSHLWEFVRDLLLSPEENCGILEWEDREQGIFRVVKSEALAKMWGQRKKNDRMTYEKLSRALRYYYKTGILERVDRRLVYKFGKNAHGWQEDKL
Procedure, shortened: as §1

[7] = target: T7, ETV3 (Homo sapiens, UniProt P41162-2 1-143)
T7 sequence: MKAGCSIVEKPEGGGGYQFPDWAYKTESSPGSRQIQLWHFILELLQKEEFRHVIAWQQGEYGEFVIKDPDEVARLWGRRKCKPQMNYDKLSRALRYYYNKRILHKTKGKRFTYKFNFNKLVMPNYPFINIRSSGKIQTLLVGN
Procedure, shortened: as §1

[8] = target: ETV6 (Homo sapiens, UniProt P41212 1-452)
Chain of ETV6 (P41212 whole entry): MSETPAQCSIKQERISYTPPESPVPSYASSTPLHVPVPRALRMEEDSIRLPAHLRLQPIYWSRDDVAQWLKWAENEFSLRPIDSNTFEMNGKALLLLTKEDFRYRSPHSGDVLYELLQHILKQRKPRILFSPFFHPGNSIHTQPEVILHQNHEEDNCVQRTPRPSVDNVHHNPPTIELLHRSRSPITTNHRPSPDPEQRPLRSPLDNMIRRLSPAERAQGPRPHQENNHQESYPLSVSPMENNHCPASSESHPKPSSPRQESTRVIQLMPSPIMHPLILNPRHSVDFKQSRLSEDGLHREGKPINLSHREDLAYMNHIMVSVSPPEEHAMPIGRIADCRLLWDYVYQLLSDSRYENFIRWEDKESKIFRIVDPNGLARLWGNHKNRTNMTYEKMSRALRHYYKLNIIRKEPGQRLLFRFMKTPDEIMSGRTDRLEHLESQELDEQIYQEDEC
Procedure, shortened: as §1

Sequence	binding signal [1]	binding signal [2]	binding signal [3]	binding signal [4]	binding signal [5]	binding signal [6]	binding signal [7]	binding signal [8]
TTGTCT	1.16 fold enrichment (6-mer frequency, TF over GST control)	1.18 fold enrichment (6-mer frequency, TF over GST control)	1.22 fold enrichment (6-mer frequency, TF over GST control)	1.22 fold enrichment (6-mer frequency, TF over GST control)	1.33 fold enrichment (6-mer frequency, TF over GST control)	1.26 fold enrichment (6-mer frequency, TF over GST control)	1.23 fold enrichment (6-mer frequency, TF over GST control)	1.13 fold enrichment (6-mer frequency, TF over GST control)
TTACAA	1.23 fold enrichment (6-mer frequency, TF over GST control)	1.1 fold enrichment (6-mer frequency, TF over GST control)	1.16 fold enrichment (6-mer frequency, TF over GST control)	1.22 fold enrichment (6-mer frequency, TF over GST control)	1.11 fold enrichment (6-mer frequency, TF over GST control)	1.17 fold enrichment (6-mer frequency, TF over GST control)	1.08 fold enrichment (6-mer frequency, TF over GST control)	1.09 fold enrichment (6-mer frequency, TF over GST control)
CCGTCT	1.28 fold enrichment (6-mer frequency, TF over GST control)	1.4 fold enrichment (6-mer frequency, TF over GST control)	1.29 fold enrichment (6-mer frequency, TF over GST control)	1.42 fold enrichment (6-mer frequency, TF over GST control)	1.26 fold enrichment (6-mer frequency, TF over GST control)	1.39 fold enrichment (6-mer frequency, TF over GST control)	1.36 fold enrichment (6-mer frequency, TF over GST control)	1.39 fold enrichment (6-mer frequency, TF over GST control)
TGCGCT	1.33 fold enrichment (6-mer frequency, TF over GST control)	1.21 fold enrichment (6-mer frequency, TF over GST control)	1.43 fold enrichment (6-mer frequency, TF over GST control)	1.19 fold enrichment (6-mer frequency, TF over GST control)	1.17 fold enrichment (6-mer frequency, TF over GST control)	1.15 fold enrichment (6-mer frequency, TF over GST control)	1.24 fold enrichment (6-mer frequency, TF over GST control)	1.24 fold enrichment (6-mer frequency, TF over GST control)
ACATCC	2.41 fold enrichment (6-mer frequency, TF over GST control)	2.46 fold enrichment (6-mer frequency, TF over GST control)	2.68 fold enrichment (6-mer frequency, TF over GST control)	5.32 fold enrichment (6-mer frequency, TF over GST control)	2.28 fold enrichment (6-mer frequency, TF over GST control)	3.25 fold enrichment (6-mer frequency, TF over GST control)	2.88 fold enrichment (6-mer frequency, TF over GST control)	2.49 fold enrichment (6-mer frequency, TF over GST control)
TTTGTT	1.29 fold enrichment (6-mer frequency, TF over GST control)	1.27 fold enrichment (6-mer frequency, TF over GST control)	1.26 fold enrichment (6-mer frequency, TF over GST control)	1.33 fold enrichment (6-mer frequency, TF over GST control)	1.18 fold enrichment (6-mer frequency, TF over GST control)	1.27 fold enrichment (6-mer frequency, TF over GST control)	1.34 fold enrichment (6-mer frequency, TF over GST control)	1.34 fold enrichment (6-mer frequency, TF over GST control)
TCCTGC	1.43 fold enrichment (6-mer frequency, TF over GST control)	1.71 fold enrichment (6-mer frequency, TF over GST control)	1.65 fold enrichment (6-mer frequency, TF over GST control)	1.98 fold enrichment (6-mer frequency, TF over GST control)	1.69 fold enrichment (6-mer frequency, TF over GST control)	2.12 fold enrichment (6-mer frequency, TF over GST control)	1.73 fold enrichment (6-mer frequency, TF over GST control)	1.77 fold enrichment (6-mer frequency, TF over GST control)
ACTTCT	1.35 fold enrichment (6-mer frequency, TF over GST control)	1.65 fold enrichment (6-mer frequency, TF over GST control)	1.4 fold enrichment (6-mer frequency, TF over GST control)	1.21 fold enrichment (6-mer frequency, TF over GST control)	1.5 fold enrichment (6-mer frequency, TF over GST control)	1.58 fold enrichment (6-mer frequency, TF over GST control)	1.36 fold enrichment (6-mer frequency, TF over GST control)	1.58 fold enrichment (6-mer frequency, TF over GST control)
CACAAG	1.13 fold enrichment (6-mer frequency, TF over GST control)	1.16 fold enrichment (6-mer frequency, TF over GST control)	1.22 fold enrichment (6-mer frequency, TF over GST control)	1.07 fold enrichment (6-mer frequency, TF over GST control)	1.05 fold enrichment (6-mer frequency, TF over GST control)	1.11 fold enrichment (6-mer frequency, TF over GST control)	1.16 fold enrichment (6-mer frequency, TF over GST control)	1.14 fold enrichment (6-mer frequency, TF over GST control)
AAAATC	1.17 fold enrichment (6-mer frequency, TF over GST control)	1.18 fold enrichment (6-mer frequency, TF over GST control)	1.14 fold enrichment (6-mer frequency, TF over GST control)	1.2 fold enrichment (6-mer frequency, TF over GST control)	1.16 fold enrichment (6-mer frequency, TF over GST control)	1.15 fold enrichment (6-mer frequency, TF over GST control)	1.13 fold enrichment (6-mer frequency, TF over GST control)	1.19 fold enrichment (6-mer frequency, TF over GST control)
TATTGA	1.12 fold enrichment (6-mer frequency, TF over GST control)	1.22 fold enrichment (6-mer frequency, TF over GST control)	1.12 fold enrichment (6-mer frequency, TF over GST control)	1.17 fold enrichment (6-mer frequency, TF over GST control)	1.14 fold enrichment (6-mer frequency, TF over GST control)	1.11 fold enrichment (6-mer frequency, TF over GST control)	1.19 fold enrichment (6-mer frequency, TF over GST control)	1.16 fold enrichment (6-mer frequency, TF over GST control)
AAGCCT	1.17 fold enrichment (6-mer frequency, TF over GST control)	1.23 fold enrichment (6-mer frequency, TF over GST control)	1.22 fold enrichment (6-mer frequency, TF over GST control)	1.02 fold enrichment (6-mer frequency, TF over GST control)	1.3 fold enrichment (6-mer frequency, TF over GST control)	1.2 fold enrichment (6-mer frequency, TF over GST control)	1.3 fold enrichment (6-mer frequency, TF over GST control)	1.23 fold enrichment (6-mer frequency, TF over GST control)
CTTCGT	1.4 fold enrichment (6-mer frequency, TF over GST control)	1.32 fold enrichment (6-mer frequency, TF over GST control)	1.34 fold enrichment (6-mer frequency, TF over GST control)	1.25 fold enrichment (6-mer frequency, TF over GST control)	1.4 fold enrichment (6-mer frequency, TF over GST control)	1.3 fold enrichment (6-mer frequency, TF over GST control)	1.31 fold enrichment (6-mer frequency, TF over GST control)	1.31 fold enrichment (6-mer frequency, TF over GST control)
CTTTTG	1.62 fold enrichment (6-mer frequency, TF over GST control)	1.31 fold enrichment (6-mer frequency, TF over GST control)	1.45 fold enrichment (6-mer frequency, TF over GST control)	1.46 fold enrichment (6-mer frequency, TF over GST control)	1.44 fold enrichment (6-mer frequency, TF over GST control)	1.28 fold enrichment (6-mer frequency, TF over GST control)	1.24 fold enrichment (6-mer frequency, TF over GST control)	1.46 fold enrichment (6-mer frequency, TF over GST control)
ATCTCC	1.47 fold enrichment (6-mer frequency, TF over GST control)	1.46 fold enrichment (6-mer frequency, TF over GST control)	1.5 fold enrichment (6-mer frequency, TF over GST control)	1.68 fold enrichment (6-mer frequency, TF over GST control)	1.31 fold enrichment (6-mer frequency, TF over GST control)	1.53 fold enrichment (6-mer frequency, TF over GST control)	1.44 fold enrichment (6-mer frequency, TF over GST control)	1.51 fold enrichment (6-mer frequency, TF over GST control)
